Compound activity: PubChem BioAssay, National Center for Advancing Translational Sciences (NCATS)
Compounds with a hit are over-represented: about 12% of the library has one in this group of screens.
AmpC detergent: AmpC beta-lactamase inhibition with detergent present; AID 485294; P00811; Potency, µM (series often up to 114 µM), inactives show at the top dose activity change, negative = inhibition, hits mostly inhibitors; 0.041% of 370,000 active; AmpC hydrolysis of nitrocefin, absorbance 480 nm, 0.01% Triton;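 also: 0% = no-compound wells and -100% = no-enzyme wells; nearly all actives have a fitted effect of over 25% in size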
Target sequence (P00811 whole entry, looked up): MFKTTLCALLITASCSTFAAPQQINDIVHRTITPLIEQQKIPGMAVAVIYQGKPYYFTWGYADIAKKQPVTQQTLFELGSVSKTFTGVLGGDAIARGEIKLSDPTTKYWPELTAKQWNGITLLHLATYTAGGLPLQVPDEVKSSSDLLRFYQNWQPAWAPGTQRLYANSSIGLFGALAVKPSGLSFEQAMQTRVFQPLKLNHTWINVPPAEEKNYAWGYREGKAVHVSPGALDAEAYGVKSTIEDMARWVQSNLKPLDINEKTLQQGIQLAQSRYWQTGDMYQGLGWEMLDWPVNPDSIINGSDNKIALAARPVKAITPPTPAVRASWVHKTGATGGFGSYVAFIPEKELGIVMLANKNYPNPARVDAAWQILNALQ
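AmpC (5.3 nM in the dispensed reagent) in 20 mM phosphate pH 7.0 with 0.01% (detergent screen) or 0.0001% Triton X-100 was preincubated with compounds for 15 min at room temperature. Nitrocefin was then added from an 800 uM solution, and hydrolysis was followed at 480 nm.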
Pf growth 96h: P. falciparum growth inhibition at 96 hour, primary screen for plastid delayed-death inhibitors; P. falciparum luciferase reporter growth, 96 h; Potency, µM (highest dose often 28.7 µM), for inactives: top-dose activity change, negative = inhibition, most hits filed as inhibitors; 6.9% of 320,000 active; also: % is scaled to controls: 0 for no effect and ±100 for the full control effect
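Two parasite generations (96 h, 37 C, 5% CO2) of compound exposure in infected erythrocytes (0.05% parasitemia, 2% hematocrit). Luciferase-reporter P. falciparum; decreased luminescence indicates inhibited growth, aimed at apicoplast-acting delayed death.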
Pf growth 48h: inhibits P. falciparum growth in the first generation, 48 h; P. falciparum luciferase growth in erythrocytes, 48 h; Potency, µM (doses to about 28.7 µM), without a hit: top-dose activity change, negative = inhibition, most hits filed as inhibitors; 5.9% of 310,000 active; AID 504832; also: % is scaled to controls: 0 for no effect and ±100 for the full control effect
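Parasite viability was followed by luminescence of a genomically integrated firefly luciferase. Cultures held 0.1% parasitemia at 2% hematocrit (final), incubated under 5% CO2 at 37 C.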
Sm TGR inh: inhibitors of Schistosoma mansoni thioredoxin glutathione reductase; Potency, µM (titrated, usually from 114 µM), for inactives: at the highest dose activity change, negative = inhibition, actives largely listed as inhibitors; Q962Y6; purified TGR, DTNB reduction, TNB absorbance 405 nm; 3% of 360,000 active; AID 485364; also: % is scaled to controls: 0 for no effect and ±100 for the full control effect; nearly all actives have a fitted effect of over 60% in size
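TGR 20 nM + NADPH 100 uM (dispensed conc.), cpd preinc 15 min RT; start with NADPH (500 uM addition) then DTNB (15 mM addition). Kinetic TNB absorbance, 405 nm filter. Four-parameter Hill fit across titration.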
SARS PLP yeast: blocks SARS-CoV papain-like protease in a yeast assay; AID 485353; S. cerevisiae expressing SARS-CoV PLpro, growth rescue; 0.19% of 330,000 active; Potency, µM (doses to about 32.9 µM), inactives show at the highest dose activity, positive = growth rescue, actives largely listed as activators; calls by dose curve; also: 0% is about no effect; nearly all actives have a fitted effect of over 55% in size
AmpC no deterg: AmpC beta-lactamase inhibition without detergent; Potency, µM (titrated, usually from 57.1 µM), for the others: top-dose activity change, negative = inhibition, most hits filed as inhibitors; AID 485341; AmpC nitrocefin hydrolysis, absorbance 480 nm, 0.0001% Triton; 0.52% of 330,000 active; P00811;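 also: plate controls were no compound for no effect and no enzyme for full effect; nearly all actives have a fitted effect of over 20% in size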
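20 mM phosphate pH 7.0 + 0.01% (detergent screen) or 0.0001% Triton X-100; 5.3 nM AmpC reagent; cpd preinc 15 min RT; nitrocefin (800 uM stock) to start; A480 q20 s × 4 min; Activity was normalised to no-enzyme and no-compound control wells.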
* = called active by the depositor; [ ] = dose if it differs, or a comment. Unless noted, calls follow the shape of the dose curve; as a rule, active = well fitted curve in the direction sought with a large enough effect; inconclusive = small, poorly fitted or top-dose-only effect, or another doubt; inactive = no such curve, though single readings can be large; an effect the other way counts as inactive or inconclusive. Potency is read from the fitted curve at half-maximal effect.

What do the screens show for `O=C(O)c1ccccc1-c1c2cc(Br)c(=O)cc-2oc2[c]([Hg])c(O)c(Br)cc12`?
Pf growth 96h: 6.4µM*; Pf growth 48h: inconclusive

Results for CS(=O)(=O)c1ccc(S(=O)CC(=O)OCc2ccccc2)c([N+](=O)[O-])c1 (stereo unspecified) ?
AmpC detergent: -11%; Pf growth 96h: inconclusive; Pf growth 48h: -17%[5.75 µM]; Sm TGR inh: 2.5µM*; SARS PLP yeast: -3%; AmpC no deterg: -6%

What do the screens show for `N#CC1=C(N)Oc2n[nH]c(-c3ccc(F)cc3)c2C1c1cccnc1` (stereo unspecified)?
AmpC detergent: -4%; Pf growth 96h: 5.9µM*; Sm TGR inh: -3%; SARS PLP yeast: -4%; AmpC no deterg: -21%

What do the screens show for `O=C(NC(Cc1ccccc1)C(=O)O)C1CCCCC1` (stereo unspecified)?
AmpC detergent: inconclusive; Pf growth 96h: 10µM*; Pf growth 48h: 3%; Sm TGR inh: 3%; SARS PLP yeast: -9%; AmpC no deterg: -1%

How did CCCCOc1ccc(N2CC(C(=O)NCCc3ccc(OC)c(OC)c3)CC2=O)cc1 (stereo unspecified) do in these assays?
AmpC detergent: inconclusive; Pf growth 96h: 12µM*; Pf growth 48h: -15%; Sm TGR inh: -1%; SARS PLP yeast: 0%; AmpC no deterg: 105%

Results for COc1cc(-c2nc3ccc(N4CCN(C)CC4)cc3[nH]2)cc(OC)c1OC ?
AmpC detergent: 3%; Pf growth 96h: 3.7µM*; Pf growth 48h: 9.3µM*; Sm TGR inh: 5%; SARS PLP yeast: 0%; AmpC no deterg: -4%

How did COc1cccc(C2=CC(c3ccc(N(C)C)cc3)n3ncnc3N2)c1 (stereo unspecified) do in these assays?
AmpC detergent: -9%; Pf growth 96h: 10%; Pf growth 48h: 10µM*; Sm TGR inh: inconclusive; SARS PLP yeast: -11%; AmpC no deterg: 33%

How did CCc1ccccc1NC(=O)CC1NCCNC1=O (stereo unspecified) do in these assays?
AmpC detergent: 3%; Sm TGR inh: -4%

What do the screens show for `Cc1cccc(Cc2nnc(CCC(=O)N(CC3CC3)CC3CCCO3)o2)c1` (stereo unspecified)?
AmpC detergent: -2%; Pf growth 96h: inconclusive; Pf growth 48h: -16%; Sm TGR inh: -13%; SARS PLP yeast: 0%; AmpC no deterg: 59%

What do the screens show for `COc1ccc(C(CCNC(C)c2ccccc2)c2ccc(F)cc2)cc1` (stereo unspecified)?
AmpC detergent: inconclusive; Pf growth 96h: inconclusive; Pf growth 48h: inconclusive; Sm TGR inh: 1%; SARS PLP yeast: 10%; AmpC no deterg: 5%

Results for CCC(=O)N1CCCc2cc(S(=O)(=O)Nc3ccc(C)c(C)c3)ccc21 ?
AmpC detergent: 4%; Sm TGR inh: 3%

What do the screens show for `Cc1cccc(C(=O)OC(C)C(=O)N2CCc3ccccc3C2)c1C` (stereo unspecified)?
AmpC detergent: -9%; Pf growth 96h: inconclusive; Pf growth 48h: -24%; Sm TGR inh: 4%; SARS PLP yeast: -8%; AmpC no deterg: -3%

Results for COc1ccc(C(CC(=O)N2CCCCC2)c2c(OC)cc(OC)c3c(-c4ccccc4)cc(=O)oc23)cc1 (stereo unspecified) ?
AmpC detergent: 2%; Pf growth 96h: 13µM*; Pf growth 48h: 12µM*; Sm TGR inh: inconclusive; SARS PLP yeast: 0%; AmpC no deterg: 61%

How did CC(C(=O)N(C)C1CCS(=O)(=O)C1)N1C(=O)/C(=C/c2ccco2)SC1=S (stereo unspecified) do in these assays?
AmpC detergent: -10%; Pf growth 96h: inconclusive; Pf growth 48h: -16%; Sm TGR inh: 25µM*; SARS PLP yeast: 9%; AmpC no deterg: 0%

What do the screens show for `C/C(=N\NC(=O)c1cc(C)nc2ccccc12)c1ccco1`?
AmpC detergent: 0%; Pf growth 96h: -42%[5.75 µM]; Pf growth 48h: inconclusive; Sm TGR inh: -26%; SARS PLP yeast: 1%; AmpC no deterg: -9%[2.29 µM]

What do the screens show for `COC(=O)c1ccc(C(=O)NCCCCO)cc1`?
AmpC detergent: 5%; Pf growth 96h: inconclusive; Pf growth 48h: 65%; Sm TGR inh: 0%; SARS PLP yeast: 0%; AmpC no deterg: -18%

How did Cn1c2ccccc2c2c(C(=O)O)cn(C3CCCC3)c(=O)c21 do in these assays?
AmpC detergent: inconclusive; Pf growth 96h: inconclusive; Sm TGR inh: 2%; SARS PLP yeast: 3%; AmpC no deterg: -9%

What do the screens show for `CN(C)CCNC(=S)Nc1ccccc1C(C)(C)C`?
AmpC detergent: -8%; Pf growth 96h: 18%[5.75 µM]; Pf growth 48h: 8%; Sm TGR inh: -7%; SARS PLP yeast: 1%; AmpC no deterg: 0%[2.29 µM]

How did COCCn1nnnc1C(c1ccccc1)N1CCN(c2ccccc2)CC1 (stereo unspecified) do in these assays?
AmpC detergent: 1%; Pf growth 96h: inconclusive; Pf growth 48h: -27%; Sm TGR inh: -18%; SARS PLP yeast: 12%; AmpC no deterg: 12%

What do the screens show for `COC(=O)C1=C(c2ccc(OC(F)(F)F)cc2)C[C@@H]2CC[C@H]1N2C(=O)NCCc1ccccc1`?
AmpC detergent: 2%; Pf growth 96h: inconclusive; Pf growth 48h: 3.7µM*; Sm TGR inh: 15%; SARS PLP yeast: 1%; AmpC no deterg: 118%

How did COc1ccc(C(=O)NC(=S)Nc2cc(C)ccn2)cc1[N+](=O)[O-] do in these assays?
AmpC detergent: -10%; Pf growth 96h: 4.7µM*; Pf growth 48h: 31%; Sm TGR inh: -7%; SARS PLP yeast: -7%; AmpC no deterg: -10%

How did Cc1cccc(NC(=S)/N=C(\N)Nc2nc(C)c3cc(C)ccc3n2)c1 do in these assays?
AmpC detergent: -4%; Pf growth 96h: inconclusive; Pf growth 48h: inconclusive; Sm TGR inh: 8%; SARS PLP yeast: -4%; AmpC no deterg: -28%

Results for Clc1cccc(Cl)c1CN1CCN(c2ncccn2)CC1 ?
AmpC detergent: -17%; Pf growth 96h: inconclusive; Pf growth 48h: -9%; Sm TGR inh: inconclusive; SARS PLP yeast: 15%; AmpC no deterg: 7%

What do the screens show for `NC(c1ccccc1)c1ccncc1` (stereo unspecified)?
AmpC detergent: -3%; Pf growth 96h: -19%; Pf growth 48h: 5%; Sm TGR inh: 12%; SARS PLP yeast: -7%; AmpC no deterg: 0%
